Assay outcomes: PubChem BioAssay, National Center for Advancing Translational Sciences (NCATS)
D3 ag = agonists of human D3 dopamine receptor. max activation, %. P35462. 0.58% of 410,000 active. D3R DiscoveRx beta-arrestin cells, luminescence, 90 min; in the data active = max activation above about 30%; also: 0% is about no effect
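Agonist-mode cell screen: cells plated at 1500/well and incubated overnight at 37 °C, then exposed to library compounds for 90 min at 37 °C. Detection reagent was added for 30–60 min at room temperature, and luminescence was read.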
D1 antag = blocks dopamine activation of the human D1 receptor | P21728 | HEK293 TREx D1 cells, calcium flux, dopamine EC80; stronger effect = lower value | activity change, negative = inhibition, % at 10 µM | 3.2% of 360,000 active | AID 504652; in the data active = activity change below about -30%; also: % is scaled to controls: 0 for no effect and ±100 for the full control effect
Target sequence (P21728 whole entry, looked up): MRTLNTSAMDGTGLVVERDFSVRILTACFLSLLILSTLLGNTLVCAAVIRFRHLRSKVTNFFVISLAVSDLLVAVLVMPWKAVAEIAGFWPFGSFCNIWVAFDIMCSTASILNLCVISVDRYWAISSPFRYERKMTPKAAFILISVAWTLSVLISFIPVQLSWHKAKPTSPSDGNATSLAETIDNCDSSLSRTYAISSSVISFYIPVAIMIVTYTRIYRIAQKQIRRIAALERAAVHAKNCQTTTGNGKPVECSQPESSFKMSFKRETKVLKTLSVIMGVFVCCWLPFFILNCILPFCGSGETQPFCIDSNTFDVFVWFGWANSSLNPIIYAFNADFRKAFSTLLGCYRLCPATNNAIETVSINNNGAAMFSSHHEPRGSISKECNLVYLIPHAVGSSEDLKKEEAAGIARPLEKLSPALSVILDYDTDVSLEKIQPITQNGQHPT
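HEK293 T-REx cells expressing inducible, force-coupled D1 receptor; no-wash Ca dye, 30–90 min RT. Cmpd → 180 s read at 1 Hz → EC80 DA → 180 s read.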
DRD3 antagonist = antagonists of human D3 dopamine receptor. 2.5% of 360,000 active. max response, negative = inhibition, %. D3R cells, DiscoveRx beta-arrestin luminescence, antagonist mode; stronger effect = lower value. P35462; in the data active = max response below about -50%; inconclusive = no clear call, values can overlap the other calls; also: % is scaled to controls: 0 for no effect and ±100 for the full control effect
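Cells expressing the human receptor were seeded at 1500 cells/well, incubated overnight at 37 degrees C in 5% CO2, then exposed to library compounds with dopamine controls for 90 minutes at 37 degrees C before luminescent detection.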
D1 PAM = enhances dopamine response at the human D1 receptor; P21728; HEK293 TREx D1 cells, calcium flux, dopamine EC20 potentiation; potentiation, % at 10 µM; 0.036% of 360,000 active; in the data active = potentiation above about 30%; also: 0% is about no effect
D1 agonist = activates the human D1 dopamine receptor. activation, % at 2 µM. P21728. HEK293 T-REx D1 cells, calcium flux, agonist mode. 1% of 360,000 active; in the data active = activation above about 30%; also: 0% is about no effect
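Agonism was scored from calcium flux recorded over 180 s (1 read/s) after pintool compound addition, following a 10-cycle baseline. Cells were inducible force-coupled HEK293 TREx D1, plated overnight at 30 C and loaded with no-wash calcium dye.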
* marks the source's active call; other numbers are inactive results; u = inconclusive; x = no result given. Shown are actives, neighbours in structure and some others; about 6% of the full set was active somewhere.

SMILES	D3 ag	D1 antag	DRD3 antagonist	D1 PAM	D1 agonist
O=C(CCN1C(=O)c2ccccc2S1(=O)=O)N1CCN(c2ccc(F)cc2)CC1	0.4	11.5	0.5	4.3	1.1
O=C(Nc1ccc(Br)cc1)c1cc(S(=O)(=O)N2CCc3ccccc32)ccc1F	-4.4	-50.1*	x	-3.1	7.5
CCc1ccc2[nH]c(=O)c(C(c3nnnn3Cc3ccc(OC)cc3)N3CCOCC3)cc2c1 (configuration not stated)	-1.3	-43.9*	-14.0	3.9	0.2
O=C(COc1ccccc1F)Nc1nnc(SCc2cc(=O)n3ccccc3n2)s1	0.7	-3.5	x	2.0	0.0
COc1cccc(N2C(=O)N(Cc3ccc(C#N)cc3)c3ccccc3S2(=O)=O)c1	3.9	-27.4	x	1.9	7.0
O=C(CCN1CCN(c2ccccc2)CC1)Nc1ccc2c(c1)OCO2	25.8	-1.5	u	4.0	1.2
COc1ccc(-[n+]2c(C)cc(/C=C3\Sc4ccccc4N3C)cc2C)cc1	-8.5	27.4	-21.8	5.9	78.1*
Cc1cc(C)cc(N(CC(=O)Nc2c(C)cc(C)cc2C)S(=O)(=O)c2c(C)nn(C)c2C)c1	77.6*	7.3	x	3.3	3.3
COC(=O)CCCNC(=O)c1ccc(OS(=O)(=O)c2cc([N+](=O)[O-])ccc2C)cc1	-5.9	-11.5	-12.3	4.0	62.8*
COc1cc(C(C)n2nnc3ccccc32)ccc1O (configuration not stated)	-7.3	x	-11.2	x	x
CC1CCN(Cc2ccc(-c3nnn(CC(=O)NC4CCCCC4)n3)cc2)CC1	-9.0	-19.4	-10.0	-1.2	-1.3
O=C1c2ccccc2S(=O)(=O)N1CCS(=O)(=O)c1ccc(F)cc1	86.9*	-10.2	-17.1	-12.4	8.2
Cc1ccc2c(c1)[nH]c1c(N3CCN(Cc4ccccc4)CC3)ncnc12	18.7	-16.8	23.9	-0.7	-1.2
Cc1ccc(-n2ncc3c(Nc4cccc(C)c4C)ncnc32)cc1	5.3	-32.4*	x	-3.0	-2.3
COc1ccc(C2=Nc3ccc(C)cc3C(c3ccccc3)N2CC(=O)NN)cc1 (configuration not stated)	-31.2	-0.4	-105.2*	4.0	2.7
CSc1nc2sc3c(c2c(=O)n1-c1ccc(F)c(Cl)c1)CCN(C(C)=O)C3	2.5	11.6	x	1.8	-1.2
Oc1ccc(C[C@H]2CNC(=S)N2C[C@H]2CCCN2C[C@H](Cc2ccccc2)N2C[C@H](Cc3ccc(O)cc3)N(CCc3ccccc3)C2=S)cc1	-11.5	x	-13.1	x	x
CC(C)C[C@H]1COc2cc(Br)ccc2S(=O)(=O)N1	2.9	x	-27.6	x	x
O=C(CSc1ccc(S(=O)(=O)N2CCOCC2)cn1)Nc1ccc(OC(F)F)cc1	-6.0	-27.5	4.9	-13.8	8.3
Cc1ccccc1S(=O)(=O)N1[C@@H](c2ccc(Cl)cc2)C(C(=O)O)=CC[C@H]1c1ccc(Cl)cc1	-23.6	x	-18.8	x	x
O=C(CSc1nc(=O)[nH]c2c1CCC2)Nc1cc(C(F)(F)F)ccc1Cl	1.6	x	x	-2.2	-1.1
CNCCCC1c2ccccc2C=Cc2ccccc21	-87.0	-21.9	-99.2*	-5.2	42.8*
CC1=C(C(=O)Nc2ccccc2)C(c2ccccc2)N2C(=O)CSC2=N1 (configuration not stated)	-2.9	-6.5	-3.8	-4.2	0.9
COc1ccc(NC(=S)Nc2ccccc2)cc1	5.9	1.6	3.7	1.6	0.3
O=C(c1cccc(S(=O)(=O)N2CCOCC2)c1)N1CCN(C/C=C/c2ccccc2)CC1	30.7*	0.5	-0.3	-7.8	6.1
SMILES	D3 ag	D1 antag	DRD3 antagonist	D1 PAM	D1 agonist
O=C(/C=C/c1cccs1)NC(=S)NNC(=O)c1ccccc1O	26.2	9.4	12.1	1.4	17.1
CCN1CCCC1CNC(=O)c1ccccc1Cl (configuration not stated)	-23.9	-11.3	-25.3	-3.0	0.6
COc1ccccc1NC(=O)Cn1c(=O)n(-c2cccc(Cl)c2)c(=O)c2c1c1cc(C)ccc1n2C	-0.7	-4.5	x	2.6	48.2*
O=C(Nc1nc(-c2ccccc2)cs1)c1ccccc1NS(=O)(=O)c1ccc(F)cc1	2.1	-48.3*	0.7	-6.0	14.8
CCOC(=O)c1oc2ccccc2c1COC(=O)CNC(=O)c1ccccc1OC	1.8	-5.8	17.7	-7.9	4.8
Cc1cc(N2CCCC2)nc(N2C3CCC2CC(O)(c2ccc(F)cc2)C3)n1 (configuration not stated)	x	-26.4	x	-6.0	0.4
CCOc1ccc(CC(=O)N/N=C(\C)c2cccnc2)cc1	-1.5	-35.9*	-1.8	-6.2	9.1
CCOC(=O)N1CCC(NC(=O)c2cnn(-c3cccc(F)c3)c2-n2cccc2)CC1	9.6	6.5	x	-2.9	1.7
O=C(NC1CCN(Cc2ccc(Cl)cc2)CC1)c1cn(-c2ccccc2)nc1-c1cccnc1	-21.6	-49.5*	-61.7*	x	1.6
COc1cc2c(N3CCN(C(=O)Nc4ccc(OC(C)C)cc4)CC3)ncnc2cc1OCCCN1CCCCC1	-22.5	x	x	x	x
COc1ccc(-n2c(SC(C)C(=O)Nc3ncc(Cl)cc3Cl)nc3ccccc32)cc1 (configuration not stated)	35.8*	18.2	17.3	2.9	3.6
